“And” between values parts separate entries of the source, which are not always exact repeats. Equal values may be shown once. Where a name gives a salt, the structure may show the parent alone.
Assays:
Experiment in all cases: cell viability relative to vehicle control; higher = less cytotoxic
Conditions in all cases: 10 µM
K562 = system: K562
In short: (§1)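 Mutant clones made by CRISPR editing and their isogenic wild-type counterparts, from four leukaemia lines, were exposed to a single 10 µM dose of each library compound for 48 h. The supernatant was then removed and CellTiter-Glo luminescence was read. Viability was reported as percent of the on-plate vehicle control.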

MARIMO = system: MARIMO
In short: as §1

MOLM14 = system: MOLM14
In short: as §1

OCI-AML2 = system: OCI-AML2
In short: as §1

SMILES | cell viability (K562; SRSF2 genotype: SRSF2 P95H/wt) | cell viability (K562; SRSF2 genotype: SRSF2 wt/wt) [%] | cell viability (MARIMO; SRSF2 genotype: SRSF2 P95H/wt) [%] | cell viability (MARIMO; SRSF2 genotype: SRSF2 wt/wt) [%] | cell viability (MOLM14; SRSF2 genotype: SRSF2 P95H/wt) [%] | cell viability (MOLM14; SRSF2 genotype: SRSF2 wt/wt) [%] | cell viability (OCI-AML2; SRSF2 genotype: P95H/wt) [%] | cell viability (OCI-AML2; SRSF2 genotype: wt/wt) [%]
Cc1cc(C(O)=C2C(=O)C(=O)N(CCCN3CCOCC3)C2c2ccncc2)ccc1OCc1ccccc1 (centres undefined) | 96.1% and 98.6% | 102 | 93.9 | 92.6 | 107 | 96.5 | 103 | 94.2
O=C(COc1cccc2c(=O)[nH]ccc12)c1ccccc1 | 89.7% and 93.9% | 98.9 | 94.6 | 88.4 | 102 | 98.5 | 88 | 84.1
CC(C)[C@H](N)C(=O)OCC(CO)OCn1cnc2c(=O)nc(N)[nH]c21 (some centres undefined) [Valganciclovir Hydrochloride] | 86.3% and 81.6% | 83.1 | 90.7 | 84.8 | 87.2 | 88.3 | 77 | 89.2
O=C1C(c2[nH]c3ccc(S(=O)(=O)O)cc3c2O)=Nc2ccc(S(=O)(=O)O)cc21 [Indigo carmine] | 98.1% and 93.6% | 94.2 | 94.5 | 106 | 83.1 | 99.5 | 79.9 | 84
c1cc(CN2CCCNCCNCCCNCC2)ccc1CN1CCCNCCNCCCNCC1 [Plerixafor] | 93.9% and 99.1% | 99.1 | 96.2 | 100 | 94.8 | 94.7 | 103 | 96.9
O=CN1CC/C(=C/c2ccc3c(c2)OCO3)C1=O | 99.4% and 95.3% | 94.6 | 95.2 | 104 | 75.9 | 90.1 | 67.1 | 74.7
O=c1cc(-c2ccc(O)cc2)oc2cccc(O)c12 [4',5-Dihydroxyflavone] | 89.4% and 86% | 89.7 | 84.4 | 84.6 | 64.3 | 72.5 | 66.4 | 69.4
Cc1c(-c2ccnn2C)cc(C(=O)NCc2ccc(S(C)(=O)=O)cn2)c(=O)n1-c1cccc(C(F)(F)F)c1 | 97.6% and 102% | 100 | 112 | 105 | 109 | 106 | 107 | 113
O=C(O)P(=O)(O)O [Foscarnet Sodium] | 106% and 108% | 107 | 101 | 108 | 101 | 109 | 112 | 95.6
NC12CC3CC(CC(C3)C1)C2 [Amantadine hydrochloride (Symmetrel)] | 99.7% and 116% | 107 | 107 | 103 | 106 | 112 | 111 | 100
Cc1noc(NS(=O)(=O)c2ccc(N)cc2)c1C [Sulfisoxazole] | 106% and 97.9% | 107 | 98.5 | 104 | 97.6 | 103 | 98.5 | 104
O=C(NOCC1CC1)c1ccc(F)c(F)c1Nc1ccc(I)cc1Cl | 74.9% and 78.8% | 69.2 | 37.4 | 35.4 | 39.2 | 30.4 | 39.5 | 46.5
O=C(O)CCCc1ccccc1 [Sodium Phenylbutyrate] | 110% and 98.8% | 105 | 100 | 109 | 96.9 | 102 | 94.8 | 100
COc1cc(S(=O)(=O)O)ccc1O [Sulfogaiacol] | 106% and 109% | 113 | 108 | 112 | 107 | 104 | 117 | 105
CC(CCC(=O)NCCS(=O)(=O)O)C1CCC2C3C(O)CC4CC(O)CCC4(C)C3CCC12C (centres undefined) [Taurochenodeoxycholic acid] | 104% and 101% | 99.3 | 103 | 108 | 104 | 104 | 109 | 97.8
O=C1NS(=O)(=O)c2ccccc21 [Saccharin] | 99% and 89.3% | 93.9 | 90.5 | 101 | 97.9 | 96.6 | 89.5 | 103
OCCc1ccc(O)c(O)c1 [Hydroxytyrosol] | 94.8% and 103% | 98.2 | 90.5 | 103 | 97.5 | 104 | 105 | 106
c1cncc(CN2CCC(n3ncc4c(N5CCOCC5)nc(-c5ccc6[nH]ccc6c5)nc43)CC2)c1 | 41.8% and 44.3% | 51 | 3.19 | 6.42 | 35 | 25 | 26.2 | 29.1
Cc1ccc(NC(=O)c2cccc(C(C)(C)C#N)c2)cc1Nc1ccc2ncn(C)c(=O)c2c1 | 12.9% and 33% | 25.2 | 44 | 40.9 | 44.9 | 35.3 | 42.7 | 41.7
CC(C)n1nc(-c2ccc(NC(=O)Nc3cc(C(F)(F)F)ccc3F)cc2)c2c(N)ncnc21 | 26.5% and 30.8% | 19 | 8.66 | 4.51 | 1.98 | 0.7 | 2.08 | 8.47
O=C(O)Cc1ccc2c(c1)C(=O)c1ccccc1CO2 [Isoxepac] | 104% | 105 | 106 | 105 | 100 | 105 | 105 | 105
CCCCCCCCCC(=O)OCC(COC(=O)CCCCCCCCC)OC(=O)CCCCCCCCC [Glyceryl tridecanoate] | 105% and 101% | 100 | 106 | 114 | 100 | 104 | 97.2 | 98.6

SMILES | cell viability (K562; SRSF2 genotype: SRSF2 P95H/wt) | cell viability (K562; SRSF2 genotype: SRSF2 wt/wt) [%] | cell viability (MARIMO; SRSF2 genotype: SRSF2 P95H/wt) [%] | cell viability (MARIMO; SRSF2 genotype: SRSF2 wt/wt) [%] | cell viability (MOLM14; SRSF2 genotype: SRSF2 P95H/wt) [%] | cell viability (MOLM14; SRSF2 genotype: SRSF2 wt/wt) [%] | cell viability (OCI-AML2; SRSF2 genotype: P95H/wt) [%] | cell viability (OCI-AML2; SRSF2 genotype: wt/wt) [%]
S=C(N/N=C1/CCCc2cccnc21)N1CCN(c2ccccn2)CC1 | 16.2% and 6.78% | 26.6 | 28 | 25.2 | 22.1 | 13.9 | 22.8 | 30.5
COc1ccc([C@@H]2OC[C@H]3[C@@H]2CO[C@@H]3c2ccc3c(c2)OCO3)cc1OC [Fargesin] | 87.8% and 91.3% | 92.7 | 84.8 | 86 | 97.2 | 94.5 | 88.6 | 80.4
C/C(=C\C(=O)Nc1ccccc1C(=O)O)c1ccc2ccccc2c1 | 101% and 90.8% | 106 | 84.3 | 98.2 | 88.5 | 92.8 | 95.1 | 93.6
COc1ccc(CC(=O)Nc2nc3c(s2)CCc2ccccc2-3)cc1OC | 70.4% and 68.1% | 68.3 | 45.1 | 26.8 | 65.1 | 76.5 | 27.9 | 34.9
C=CC(=O)Nc1cc(Nc2nccc(-n3cc(CN(C)C)c(-c4ccccc4)n3)n2)c(OC)cc1N1CCOCC1 | 85.6% and 94.6% | 84.8 | 76.5 | 80.2 | 74.2 | 75.5 | 63.9 | 63.3
O=c1[nH]c(=O)n([C@H]2C[C@H](O)[C@@H](CO)O2)cc1F [Floxuridine] | 54.2% and 46.3% | 30.1 | 86.5 | 96.5 | 48 | 14.9 | 30.9 | 48.8
CC(c1cc2ccccc2s1)N(O)C(N)=O (centres undefined) [Zileuton] | 101% and 96.3% | 99.1 | 94.3 | 99.2 | 98.7 | 98.1 | 92.8 | 97.4
CC[C@H](Nc1ncnc2[nH]cnc12)c1oc2ccccc2c(=O)c1-c1cccc(F)c1 [Tenalisib (RP6530)] | 101% and 96% | 98.2 | 95.2 | 100 | 82.4 | 84.4 | 84.8 | 87.5
C[C@H]1COc2c(N3CCN(C)CC3)c(F)cc3c(=O)c(C(=O)O)cn1c23 [Levofloxacin hydrate] | 93.5% and 91% | 95.8 | 94.3 | 98.4 | 97.2 | 97.9 | 93.3 | 92.1
CC(C)c1cnn2c(NCc3ccccc3)cc(NCCCCCCN)nc12 | 86.8% and 99.7% | 101 | 89.9 | 87.8 | 95.9 | 98.5 | 89.4 | 87.5
CCCCc1nc(C)c(CC(=S)N(C)C)c(=O)n1Cc1ccc(-c2ccccc2-c2nnn[nH]2)cc1 [Fimasartan] | 100% and 107% | 106 | 108 | 109 | 101 | 103 | 106 | 93.1
NC(=O)c1cnc(N[C@@H]2CCCC[C@@H]2N)nc1Nc1cccc(-n2nccn2)c1 | 16.9% and 18.1% | 15.9 | 16 | 12.6 | 2.43 | 1.83 | 0.51 | 3.84
C=C[C@]1(C)C[C@@H](OC(=O)CSCCN(CC)CC)[C@]2(C)[C@H](C)CC[C@]3(CCC(=O)[C@H]32)[C@@H](C)[C@@H]1O [Tiamulin] | 83.5% and 81.7% | 90.1 | 75.6 | 92.8 | 84 | 87.9 | 86.1 | 79.5
COc1cc(N2CCC(N(C)C)CC2)ccc1Nc1ncc(Cl)c(Nc2ccccc2P(C)(C)=O)n1 | 41.2% and 62.9% | 34.2 | 34 | 27.2 | 1.15 | 3.56 | 4.59 | 12.3
C[C@]1(c2nc3c(C(N)=O)cccc3[nH]2)CCCN1 [ABT-888 (Veliparib)] | 93.1% and 93% | 89.4 | 91 | 96.5 | 82.4 | 79 | 70.2 | 83.5
C[C@@H]1CC(=O)Nc2cccc(-c3ccc4c(c3)c(-c3cnn(C)c3)nn4C)c2N1 | 80.2% and 77.7% | 81.6 | 55.1 | 49.1 | 32.5 | 35.8 | 32.6 | 47.2
O=C(O)CCC(=O)Nc1ccc(Br)cn1 [Bikinin] | 100% and 97.8% | 106 | 104 | 104 | 102 | 106 | 102 | 99.7
Oc1ccc2ccccc2c1SSc1c(O)ccc2ccccc12 | 62.1% and 81.6% | 83.9 | 32.7 | 29.7 | 18.9 | 29.6 | 31.8 | 31.2
Cn1c(=O)c(Oc2ccc(F)cc2F)cc2cnc(NC(CCO)CCO)nc21 | 91.7% and 92.6% | 90.4 | 98.9 | 97.2 | 92.2 | 99.8 | 96.2 | 92.2
O=C(CNc1ccc2ccccc2c1)N/N=C/c1cc(Br)c(O)c(Br)c1O | 81.1% and 82.1% | 72.8 | 50.8 | 65.4 | 62.3 | 51.7 | 49.8 | 58.5
CCOc1nc2cccc(C(=O)OC(C)OC(=O)OC3CCCCC3)c2n1Cc1ccc(-c2ccccc2-c2nn[nH]n2)cc1 (centres undefined) [Candesartan cilexetil (Atacand)] | 95.6% and 97.9% | 75.5 | 98.8 | 106 | 62.2 | 87.1 | 90 | 72.1
